# Measured values: PubChem BioAssay (EPA / NIEHS)
# Results filed as inconclusive are left out. Activity calls are given as the source filed them. Rule for the calls: active = hit-call score of the fitted dose curve at least 0.9, where 1 is the maximum; inconclusive = response in the unintended direction; inactive = score below 0.9.
# Biological target: rat Adenylate Cyclase, Forskolin Stimulated, Adcy5 (gene 64532) (UniProt Q04400)
# Experiment: NVS_ENZ_rACFSKBinding: NovaScreen (NVS) Enzymatic Assay for rat Adenylate Cyclase, Forskolin Stimulated (AID 2283232)
# Protocol: NVS_ENZ_rACFSKBinding is a biochemical, single-readout assay that uses extracted gene-proteins from Rat forebrain membranes in a tissue-based cell-free assay. Measurements were taken 1 hour after chemical dosing in a 48-well plate.NVS_ENZ_rACFSKBinding is one of one assay component(s) measured or calculated from the NVS_ENZ_rACFSKBinding assay. It is designed to make measurements of enzyme activity, a form of enzyme reporter, as detected with scintillation counting signals by Filter-based radiodetection technology.Data from the assay component NVS_ENZ_rACFSKBinding was analyzed into 1 assay endpoint. This assay endpoint, NVS_ENZ_rACFSKBinding, was analyzed in the positive analysis fitting direction relative to DMSO as the negative control and baseline of activity. Using a type of enzyme reporter, loss-of-signal activity can be used to understand changes in the enzymatic activity as they relate to the gene Adcy5. Furthermore, this assay endpoint can be referred to as a primary readout, because this assay has produced multiple assay endpoints where this one serves a enzymatic activity function. To generalize the intended target to other relatable targets, this assay endpoint is annotated to the lyase intended target family, where the subfamily is adenylyl cyclase.
# Binding assays used specific radioligands (tritiated, iodinated) with non-radioactive competitive displacement ligands in agonist or antagonist protocols (as indicated) and various reference compounds and inhibitors to titrate specific binding to receptors and transporters. Most enzyme assays (CYPs, kinases, phosphatases, proteases, HDACs) used recombinant protein and specific substrates (fluorescence mostly, some colorimetric and radioactive) and inhibitors, followed by a biochemical separation of substrate and product. All assays for the biochemical HTS were initially run in duplicate at a single concentration (10 uM for CYP450 assays and 25 uM for all others). Assay-chemical combinations meeting a pre-defined threshold (e.g., 30% inhibition and other criteria defined below) were then run in singleton concentration-response format with maximum concentration of 20 uM for CYPs and 50 uM for all others. Each assay was run with positive and negative controls, and concurrent controls on every plate. The follow-up (secondary) screen tested active chemical-pairs in concentration series, as well as a few additional assays not tested in the primary screen, some selected negative inactives, and several cases re-run in the concentration series for confirmatory purposes.
# Sequence of rat Adenylate Cyclase, Forskolin Stimulated, Adcy5 (gene 64532) (Q04400 whole entry, looked up): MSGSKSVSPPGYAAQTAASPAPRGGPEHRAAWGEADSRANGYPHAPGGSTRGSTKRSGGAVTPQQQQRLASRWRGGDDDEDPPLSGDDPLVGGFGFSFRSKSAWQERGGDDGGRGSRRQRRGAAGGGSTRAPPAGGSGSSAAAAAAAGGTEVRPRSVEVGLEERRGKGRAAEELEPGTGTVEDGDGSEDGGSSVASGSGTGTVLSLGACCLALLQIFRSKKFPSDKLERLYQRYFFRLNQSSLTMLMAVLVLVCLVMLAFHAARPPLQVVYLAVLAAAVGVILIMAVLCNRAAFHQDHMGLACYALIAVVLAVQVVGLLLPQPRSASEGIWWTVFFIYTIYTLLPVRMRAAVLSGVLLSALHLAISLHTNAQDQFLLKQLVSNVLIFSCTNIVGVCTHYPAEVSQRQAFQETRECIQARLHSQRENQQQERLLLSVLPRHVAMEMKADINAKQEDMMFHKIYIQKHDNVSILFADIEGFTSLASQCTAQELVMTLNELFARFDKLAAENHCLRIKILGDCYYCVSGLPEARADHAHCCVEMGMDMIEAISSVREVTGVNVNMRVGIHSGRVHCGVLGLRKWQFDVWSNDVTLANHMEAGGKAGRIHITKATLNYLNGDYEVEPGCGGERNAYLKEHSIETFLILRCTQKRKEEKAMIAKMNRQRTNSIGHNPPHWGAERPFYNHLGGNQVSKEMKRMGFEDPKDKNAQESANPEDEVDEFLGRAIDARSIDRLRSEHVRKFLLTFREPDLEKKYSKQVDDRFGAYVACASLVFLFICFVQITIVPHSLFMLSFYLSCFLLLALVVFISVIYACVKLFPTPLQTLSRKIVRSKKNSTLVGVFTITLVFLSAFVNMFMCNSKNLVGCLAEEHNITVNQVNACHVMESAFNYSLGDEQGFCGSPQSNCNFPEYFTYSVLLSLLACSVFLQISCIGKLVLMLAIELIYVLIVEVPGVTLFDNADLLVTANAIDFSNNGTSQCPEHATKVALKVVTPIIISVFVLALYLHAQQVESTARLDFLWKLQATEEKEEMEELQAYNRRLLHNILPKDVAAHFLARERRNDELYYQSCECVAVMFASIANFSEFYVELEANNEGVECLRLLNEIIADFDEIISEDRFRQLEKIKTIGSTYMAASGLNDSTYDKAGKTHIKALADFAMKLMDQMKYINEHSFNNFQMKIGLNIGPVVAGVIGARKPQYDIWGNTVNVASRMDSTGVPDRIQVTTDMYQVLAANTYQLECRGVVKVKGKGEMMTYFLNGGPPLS
Structure (SMILES),outcome,AC50
O=C(OC[C@H]1O[C@@H](OC(=O)c2cc(O)c(O)c(OC(=O)c3cc(O)c(O)c(O)c3)c2)[C@H](OC(=O)c2cc(O)c(O)c(OC(=O)c3cc(O)c(O)c(O)c3)c2)[C@@H](OC(=O)c2cc(O)c(O)c(OC(=O)c3cc(O)c(O)c(O)c3)c2)[C@@H]1OC(=O)c1cc(O)c(O)c(OC(=O)c2cc(O)c(O)c(O)c2)c1)c1cc(O)c(O)c(OC(=O)c2cc(O)c(O)c(O)c2)c1,inactive,–
NCc1cccc(C2CCN(C(=O)c3ccc(C#Cc4ccccc4F)o3)CC2)c1,inactive,–
S=C([S-])NCCNC(=S)[S-].[Mn+2],inactive,–
S=C(S)NCCNC(=S)S.[Mn+2].[S-]C([S-])=NCCN=C([S-])[S-].[Zn+2],inactive,–
O=P(OC(CCl)CCl)(OC(CCl)CCl)OC(CCl)CCl,inactive,–
O=c1[nH]sc2ccccc12,–,16.2 µM (active)
COCCOC[C@H](CC1(C(=O)NC2CCC(C(=O)O)CC2)CCCC1)C(=O)Oc1ccc2c(c1)CCC2 (stereo partly drawn),inactive,–
CN(C)c1ccc(N=NS(=O)(=O)O)cc1,inactive,–
CCN(CC)C(=S)SSC(=S)N(CC)CC,–,6.29 µM (active)
OCCC(F)(F)C(F)(F)C(F)(F)C(F)(F)C(F)(F)C(F)(F)F,inactive,–
Nc1ccc(Nc2ccccc2)cc1,–,39.6 µM (active)
Cc1occc(=O)c1O,inactive,–
N#CSCSc1nc2ccccc2s1,–,25 µM (active)
